Results reported in PubChem BioAssay (NCATS).
Records with an inconclusive call do not appear. Calls of active or inactive are those of the source. The call rests on the fitted dose curve; in most records, active means well fitted activation curve with a large enough effect; inconclusive means small, poorly fitted or top-dose-only effect; inactive means flat fitted curve, though single readings scatter.

Experiment: Primary redox qHTS assay for identification of artifact compounds. (AID 1845223);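 further: 0% = DMSO and 100% = reference compound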
Conditions: Amplex Red/HRP redox cycling with DTT, fluorescence; series mostly up to 53.8 µM; redox activity (% of DA3003): at the top concentration
In short: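 Redox-cycling detection via DTT (250 uM final) oxidation coupled to Amplex Red (25 uM)/HRP (250 mU/mL) in HBSS. 15 min preincubation plus 30 min after DTT, room temperature. Ex/Em 525/598 nm; 4-parameter Hill fit against DMSO and 10 uM DA3003.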

Row | SMILES | redox activity (% of DA3003)
1 | C=C1CC[C@@H]2[C@](C)(CO)[C@H](O)CC[C@@]2(C)[C@@H]1CC(=O)C1=CCOC1=O | -2.3% (inactive)
2 | O=C(/C=C/c1ccccc1O)O[C@@H]1O[C@H](CO)[C@@H](O)[C@H](O)[C@H]1O | -1.07% (inactive)
3 | CC[C@@H](Nc1c(Nc2cccc(C(=O)N(C)C)c2O)c(=O)c1=O)c1cc(C(C)C)co1 | -0.816% (inactive)
4 | COC1CC(O[C@H]2CC[C@]3(C)C4CC[C@@]5(C)C(=O)[C@]4(CC[C@@H]3C2)CC[C@@H]5C2=CC(=O)OC2)OC(C)C1OC1OC(COC2OC(CO)C(O)C(O)C2O)C(O)C(O)C1O (some centres undefined) | 13.6% [at 11.5 µM] (inactive)
5 | COCc1c(Cl)ccc2c1CC[C@H]2c1ncc[nH]1 | -0.367% (inactive)
6 | CC12CCC3C1C(c1c(cc(O)c(C(=O)c4ccccc4)c1O)O2)C3(C)C (centres undefined) | -8.7% (inactive)
7 | COc1ccc(CN2CCN(CCCSc3cc(C(C)(C)C)c(O)c(C(C)(C)C)c3)CC2)c(OC)c1OC | 6.4% [at 11.5 µM] (inactive)
8 | COc1cc2ncnc(Nc3ccc(F)c(Cl)c3)c2cc1O | -3.54% (inactive)
9 | COc1ccc(Sc2ccc(NC(=O)c3ccccc3Cl)cc2C#N)cc1 | -2.37% (inactive)
10 | NC(N)=N/N=C/c1ccccc1Cl | -1.34% (inactive)
11 | CCCCNc1ncc(C(=O)NCc2ccc(-n3ccnc3)cc2)c(NC2CCC(O)CC2)n1 (centres undefined) | 10.9% (inactive)
12 | CN(C)c1ccnc2sc3c(=O)n(N4CCCCCC4)cnc3c12 | 4.01% (inactive)
13 | CC(=O)NC[C@H]1CN(c2ccc(N3CCSCC3)c(F)c2)C(=O)O1 | 0.0893% (inactive)
14 | O=C(Nc1nc2ccc([N+](=O)[O-])cc2s1)C1CCCCC1 | -5.57% (inactive)
15 | Cn1cc(C2=C(c3coc4ccccc34)C(=O)NC2=O)c2cc(Br)ccc21 | -11.1% (inactive)
16 | C=C1C(=O)OC2/C=C(\C)CC/C=C(\C)CC(OC(C)=O)C12 (centres undefined) | 10.8% (inactive)
17 | Cc1nc2cc(C(=O)NCc3ccccn3)nn2c(C)c1Cc1cccc(Cl)c1 | 18.8% (inactive)
18 | CN1CCN(C(=O)CN[C@@H]2C[C@H]2c2ccc(OCc3ccccc3)cc2)CC1 | 12.8% (inactive)
19 | Cc1cc(Nc2nc(-c3ccccc3)nc3ccccc23)n[nH]1 | -2.3% (inactive)
20 | C=C1C(=O)O[C@@H]2/C=C(\CO)CC/C=C(/C=O)C[C@@H](O)[C@@H]12 | -2.93% (inactive)

Row | SMILES | redox activity (% of DA3003)
21 | CCC(=C(c1ccc(OCCN2CCCC2)cc1)c1ccc(OCCN2CCCC2)cc1)c1ccccc1 | -0.0578% (inactive)
22 | CN(C)CCN(Cc1ccc(-c2ccc(CNCCc3ccccc3)cc2)cc1)C(=O)CCC1CCCC1 | 5.93% (inactive)
23 | CC(=O)O[C@@H]1C[C@@]23C[C@@]24CC[C@H](O[C@@H]2OC[C@H](O)[C@H](O)[C@H]2O)C(C)(C)[C@@H]4CC[C@H]3[C@]2(C)[C@@H](O)C34O[C@H](C[C@@H](C)[C@@H]3[C@@]12C)[C@@H](C(C)(C)O)O4 | 13.8% (inactive)
24 | C=C1/C(=C/C=C2\CCC[C@]3(C)[C@@H]([C@H](C)/C=C/[C@@H](C)C(C)C)CC[C@@H]23)C[C@@H](O)C[C@@H]1O | 19.6% (inactive)
25 | O=C(NCc1cccs1)c1cc2nc(-c3ccco3)cc(C(F)(F)Cl)n2n1 | -6.07% (inactive)
26 | COc1ccc(CN2CCN(C(=O)CCNC(=O)c3ccc(C(C)(C)C)cc3)CC2)cc1 | 12% (inactive)
27 | CC1(C)CC[C@]2(C(=O)O)CC[C@]3(C)C(=CCC4[C@@]5(C)C[C@@H](O)[C@H](O)C(CO)(CO)C5CC[C@]43C)C2[C@@H]1O (some centres undefined) | -12.6% [at 25.6 µM] (inactive)
28 | C[C@H](Oc1cc(-c2cnn(C3CCNCC3)c2)cnc1N)c1c(Cl)ccc(F)c1Cl | 17.4% (inactive)
29 | O=C(NCc1ccccc1)c1ccc2c(=O)n(-c3cccc(C(F)(F)F)c3)c(=S)[nH]c2c1 | -0.756% (inactive)
30 | CC(C)(F)CC(NC(c1ccc(-c2ccc(S(C)(=O)=O)cc2)cc1)C(F)(F)F)C(=O)NC1(C#N)CC1 (centres undefined) | 9.33% (inactive)
31 | CCn1c(=O)n([C@H]2CCCN(c3nccc(-c4cc5ccccc5o4)n3)C2)c2ccccc21 | -3.17% (inactive)
32 | COc1ccc(C2Oc3c(OC)cc(CCCO)cc3C2COC2OC(CO)C(O)C(O)C2O)cc1OC (centres undefined) | 2.14% [at 25.6 µM] (inactive)
33 | CC(C)S(=O)(=O)NC[C@H](C)c1ccc(-c2ccc(CCNS(C)(=O)=O)cc2)cc1 | -4.66% (inactive)
34 | CC1=C(C(=O)Nc2cc(Cl)ccc2Cl)C(c2ccco2)C2=C(CCCC2=O)N1 (centres undefined) | 8.21% (inactive)
35 | O=C(OC1CN2CCC1CC2)N1CCc2ccccc2C1c1ccccc1 (centres undefined) | 17.2% (inactive)
36 | N#Cc1ccc(O[C@@H]2c3ccccc3C[C@H]2N2CCC[C@@H](N)C2)c(Cl)c1 | 19.3% (inactive)
37 | CCCCCc1ccc(/C=C/C(=O)Nc2cc(Cl)ccc2C(=O)O)cc1 | 2.33% (inactive)
38 | CC(=O)[C@H]1CC[C@H]2[C@@H]3CC=C4C[C@@H](OS(=O)(=O)O)CC[C@]4(C)[C@H]3CC[C@]12C | 17.1% (inactive)
39 | CC(C)CCNc1ncccc1C(=O)N1CCN(Cc2ccccc2)CC1 | 14.1% (inactive)
